From publication PMC7862700, “An all-to-all approach to the identification of sequence-specific readers for epigenetic DNA modifications on cytosine”

Assays:
Experiment in all cases: DAPPL (digital affinity profiling via proximity ligation, sequencing); 10 mM Tris-HCl pH 7.5, 50 mM NaCl, 1 mM DTT, 4% glycerol, room temperature, 30 min; GST-TFs on glutathione beads, 16-mer random dsDNA library, 0.1% formaldehyde crosslink after washing; high values mean tight binding
FLI1 = biological target: T1, FLI1 (Homo sapiens, UniProt Q01543 1-452); settings: protein: recombinant; tags: N-terminal GST; dsDNA, one strand shown
T1 sequence: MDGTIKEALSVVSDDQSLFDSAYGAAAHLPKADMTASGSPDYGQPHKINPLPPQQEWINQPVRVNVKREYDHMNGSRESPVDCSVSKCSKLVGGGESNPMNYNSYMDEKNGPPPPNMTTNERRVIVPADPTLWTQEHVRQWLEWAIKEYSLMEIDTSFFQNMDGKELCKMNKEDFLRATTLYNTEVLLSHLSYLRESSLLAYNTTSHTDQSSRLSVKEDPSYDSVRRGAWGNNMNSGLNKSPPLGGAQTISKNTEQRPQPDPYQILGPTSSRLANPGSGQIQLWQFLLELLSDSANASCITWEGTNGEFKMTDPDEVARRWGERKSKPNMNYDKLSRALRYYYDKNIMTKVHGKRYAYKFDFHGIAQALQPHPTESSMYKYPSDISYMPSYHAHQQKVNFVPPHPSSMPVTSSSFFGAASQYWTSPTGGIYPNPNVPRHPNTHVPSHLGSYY
Outline: (§1)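 Binding signal is given per hexamer as its read frequency for a factor divided by its frequency in the tag-only sample. GST-fused human transcription factors were expressed in yeast, captured on glutathione beads, barcoded with DNA and pooled with that sample, then incubated with 200 nmole of a 16-mer random double-stranded DNA library in Tris/NaCl/DTT/glycerol buffer for 30 min at room temperature. The pools were then washed, crosslinked, proximity-ligated, amplified by PCR and sequenced on an Illumina NextSeq500.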

ELK1 = biological target: T2, ELK1 (Homo sapiens, UniProt P19419 1-428); settings: protein: recombinant; tags: N-terminal GST; dsDNA, one strand shown
T2 sequence: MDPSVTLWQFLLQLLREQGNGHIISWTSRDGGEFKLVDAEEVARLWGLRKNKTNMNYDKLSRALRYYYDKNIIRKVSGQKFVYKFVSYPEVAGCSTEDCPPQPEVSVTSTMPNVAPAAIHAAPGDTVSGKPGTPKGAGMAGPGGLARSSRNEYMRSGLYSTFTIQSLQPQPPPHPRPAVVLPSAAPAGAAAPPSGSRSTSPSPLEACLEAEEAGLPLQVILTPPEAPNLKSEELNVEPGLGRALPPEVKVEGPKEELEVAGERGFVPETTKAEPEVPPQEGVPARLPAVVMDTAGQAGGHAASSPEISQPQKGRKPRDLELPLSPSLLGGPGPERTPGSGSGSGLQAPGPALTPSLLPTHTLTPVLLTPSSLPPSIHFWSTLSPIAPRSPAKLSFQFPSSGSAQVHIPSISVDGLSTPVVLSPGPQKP
Outline: as §1

GABPA = biological target: T3, GABPA (Homo sapiens, UniProt Q06546 1-454); settings: protein: recombinant; tags: N-terminal GST; dsDNA, one strand shown
T3 sequence: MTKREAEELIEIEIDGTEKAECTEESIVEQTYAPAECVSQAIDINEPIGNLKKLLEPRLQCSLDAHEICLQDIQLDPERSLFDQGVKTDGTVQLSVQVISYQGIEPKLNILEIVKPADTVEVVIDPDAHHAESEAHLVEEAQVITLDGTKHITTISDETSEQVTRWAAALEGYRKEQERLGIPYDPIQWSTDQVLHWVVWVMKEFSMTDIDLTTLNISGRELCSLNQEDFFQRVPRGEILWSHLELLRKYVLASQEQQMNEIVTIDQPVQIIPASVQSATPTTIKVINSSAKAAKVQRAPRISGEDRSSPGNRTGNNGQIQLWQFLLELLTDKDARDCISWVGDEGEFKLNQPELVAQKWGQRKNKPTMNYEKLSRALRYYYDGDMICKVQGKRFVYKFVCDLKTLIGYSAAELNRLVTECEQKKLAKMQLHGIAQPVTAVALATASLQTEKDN
Outline: as §1

ERG = biological target: T4, ERG (Homo sapiens, UniProt P11308 1-479); settings: protein: recombinant; tags: N-terminal GST; dsDNA, one strand shown
T4 sequence: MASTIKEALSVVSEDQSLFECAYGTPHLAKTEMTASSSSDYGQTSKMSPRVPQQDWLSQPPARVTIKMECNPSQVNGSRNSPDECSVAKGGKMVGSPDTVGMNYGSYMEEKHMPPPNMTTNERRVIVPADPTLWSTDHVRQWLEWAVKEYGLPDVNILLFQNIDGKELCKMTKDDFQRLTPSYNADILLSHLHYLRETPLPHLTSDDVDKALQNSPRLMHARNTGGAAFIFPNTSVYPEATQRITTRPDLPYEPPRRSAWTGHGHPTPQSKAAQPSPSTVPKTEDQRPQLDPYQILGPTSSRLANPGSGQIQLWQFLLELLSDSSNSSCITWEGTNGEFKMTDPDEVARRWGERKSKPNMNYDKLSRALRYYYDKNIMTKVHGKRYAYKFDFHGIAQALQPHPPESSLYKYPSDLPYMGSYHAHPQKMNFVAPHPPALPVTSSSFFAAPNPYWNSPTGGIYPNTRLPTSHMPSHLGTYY
Outline: as §1

ELF1 = ELF1 (Homo sapiens, UniProt P32519 1-619); settings: protein: recombinant; tags: N-terminal GST; dsDNA, one strand shown
Outline: as §1

EHF = biological target: T5, EHF (Homo sapiens, UniProt Q9NZC4 1-300); settings: protein: recombinant; tags: N-terminal GST; dsDNA, one strand shown
T5 sequence: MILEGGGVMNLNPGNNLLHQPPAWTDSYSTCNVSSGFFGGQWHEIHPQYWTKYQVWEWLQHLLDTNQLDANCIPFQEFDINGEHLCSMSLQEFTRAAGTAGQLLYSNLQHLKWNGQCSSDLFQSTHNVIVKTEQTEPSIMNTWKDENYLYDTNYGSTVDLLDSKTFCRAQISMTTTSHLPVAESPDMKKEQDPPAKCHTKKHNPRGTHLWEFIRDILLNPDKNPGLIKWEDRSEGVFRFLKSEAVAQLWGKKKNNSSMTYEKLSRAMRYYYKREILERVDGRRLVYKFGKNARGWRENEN
Outline: as §1

SPI1 = SPI1 (Homo sapiens, UniProt P17947 1-270); settings: protein: recombinant; tags: N-terminal GST; dsDNA, one strand shown
Outline: as §1

SPIB = SPIB (Homo sapiens, UniProt Q01892 1-262); settings: protein: recombinant; tags: N-terminal GST; dsDNA, one strand shown
Outline: as §1

ELK3 = biological target: T6, ELK3 (Homo sapiens, UniProt P41970 1-407); settings: protein: recombinant; tags: N-terminal GST; dsDNA, one strand shown
T6 sequence: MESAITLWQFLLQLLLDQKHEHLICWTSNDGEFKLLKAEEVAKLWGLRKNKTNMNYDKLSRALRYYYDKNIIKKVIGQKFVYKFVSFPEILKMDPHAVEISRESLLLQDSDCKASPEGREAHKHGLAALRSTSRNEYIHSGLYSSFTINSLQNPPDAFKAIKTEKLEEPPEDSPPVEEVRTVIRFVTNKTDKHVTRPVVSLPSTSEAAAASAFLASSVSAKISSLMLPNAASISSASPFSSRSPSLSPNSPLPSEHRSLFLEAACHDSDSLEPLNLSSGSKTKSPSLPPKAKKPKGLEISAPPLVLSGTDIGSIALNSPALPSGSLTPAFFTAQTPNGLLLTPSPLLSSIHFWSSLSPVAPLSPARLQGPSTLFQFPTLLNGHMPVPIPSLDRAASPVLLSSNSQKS
Outline: as §1

FEV = biological target: T7, FEV (Homo sapiens, UniProt Q99581 1-238); settings: protein: recombinant; tags: N-terminal GST; dsDNA, one strand shown
T7 sequence: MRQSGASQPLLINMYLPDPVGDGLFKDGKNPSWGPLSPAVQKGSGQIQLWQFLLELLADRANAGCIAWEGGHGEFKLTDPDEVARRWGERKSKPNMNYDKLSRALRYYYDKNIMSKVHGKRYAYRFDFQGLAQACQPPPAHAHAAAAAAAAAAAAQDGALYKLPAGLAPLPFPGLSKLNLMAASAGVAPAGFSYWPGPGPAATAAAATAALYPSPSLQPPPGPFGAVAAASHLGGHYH
Outline: as §1

ETV5 = ETV5 (Homo sapiens, UniProt P41161 1-510); settings: protein: recombinant; tags: N-terminal GST; dsDNA, one strand shown
Outline: as §1

HSF1 = HSF1 (Homo sapiens, UniProt Q00613 1-529); settings: protein: recombinant; tags: N-terminal GST; chain copies: 3; dsDNA, one strand shown
Outline: as §1

SPIC = biological target: T8, SPIC (Homo sapiens, UniProt Q8N5J4 1-248); settings: protein: recombinant; tags: N-terminal GST; dsDNA, one strand shown
T8 sequence: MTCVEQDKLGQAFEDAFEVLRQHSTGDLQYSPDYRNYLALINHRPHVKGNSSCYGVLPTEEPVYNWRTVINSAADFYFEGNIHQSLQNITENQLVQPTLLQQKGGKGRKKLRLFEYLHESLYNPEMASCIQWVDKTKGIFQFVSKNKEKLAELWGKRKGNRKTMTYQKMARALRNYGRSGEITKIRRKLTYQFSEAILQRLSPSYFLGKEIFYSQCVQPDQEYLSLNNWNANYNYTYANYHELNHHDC
Outline: as §1

ELF4 = ELF4 (Homo sapiens, UniProt Q99607 1-663); settings: protein: recombinant; tags: N-terminal GST; dsDNA, one strand shown
Outline: as §1

ELK4 = biological target: T9, ELK4 (Homo sapiens, UniProt P28324-2 1-405); settings: protein: recombinant; tags: N-terminal GST; dsDNA, one strand shown
T9 sequence: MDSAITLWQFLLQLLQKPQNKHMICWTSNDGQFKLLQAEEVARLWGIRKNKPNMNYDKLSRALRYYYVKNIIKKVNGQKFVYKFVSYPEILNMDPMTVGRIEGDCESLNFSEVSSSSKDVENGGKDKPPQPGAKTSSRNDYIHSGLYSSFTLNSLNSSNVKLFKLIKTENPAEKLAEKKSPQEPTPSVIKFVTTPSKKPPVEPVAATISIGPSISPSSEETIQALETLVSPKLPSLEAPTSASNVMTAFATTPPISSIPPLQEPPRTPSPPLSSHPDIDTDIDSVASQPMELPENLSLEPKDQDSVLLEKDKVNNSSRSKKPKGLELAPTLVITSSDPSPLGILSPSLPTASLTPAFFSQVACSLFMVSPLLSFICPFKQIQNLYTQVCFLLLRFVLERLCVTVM
Outline: as §1

ETV2 = biological target: T10, ETV2 (Homo sapiens, UniProt O00321 1-342); settings: protein: recombinant; tags: N-terminal GST; dsDNA, one strand shown
T10 sequence: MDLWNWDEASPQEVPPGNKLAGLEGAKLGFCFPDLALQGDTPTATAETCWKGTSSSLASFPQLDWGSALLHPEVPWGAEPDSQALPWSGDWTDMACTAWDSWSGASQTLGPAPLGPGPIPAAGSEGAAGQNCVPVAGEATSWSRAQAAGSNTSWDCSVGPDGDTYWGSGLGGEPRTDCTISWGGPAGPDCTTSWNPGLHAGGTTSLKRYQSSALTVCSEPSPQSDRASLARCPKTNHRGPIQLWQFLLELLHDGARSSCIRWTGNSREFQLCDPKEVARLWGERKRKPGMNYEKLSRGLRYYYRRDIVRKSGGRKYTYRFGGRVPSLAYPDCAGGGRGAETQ
Outline: as §1

ELF3 = biological target: T11, ELF3 (Homo sapiens, UniProt P78545 1-371); settings: protein: recombinant; tags: N-terminal GST; dsDNA, one strand shown
T11 sequence: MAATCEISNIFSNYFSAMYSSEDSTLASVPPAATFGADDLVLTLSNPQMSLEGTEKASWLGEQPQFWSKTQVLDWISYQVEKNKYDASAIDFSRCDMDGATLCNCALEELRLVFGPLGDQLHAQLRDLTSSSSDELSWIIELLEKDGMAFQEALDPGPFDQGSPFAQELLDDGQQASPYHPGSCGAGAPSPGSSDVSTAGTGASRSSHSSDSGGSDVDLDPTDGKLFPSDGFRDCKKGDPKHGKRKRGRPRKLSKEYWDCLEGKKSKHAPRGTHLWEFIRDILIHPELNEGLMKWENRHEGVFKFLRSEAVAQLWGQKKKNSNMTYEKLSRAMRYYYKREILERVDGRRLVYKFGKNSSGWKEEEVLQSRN
Outline: as §1

CRX = CRX (Homo sapiens, UniProt O43186 1-299); settings: protein: recombinant; tags: N-terminal GST; dsDNA, one strand shown
Outline: as §1

ETV1 = ETV1 (Homo sapiens, UniProt P50549 1-477); settings: protein: recombinant; tags: N-terminal GST; dsDNA, one strand shown
Outline: as §1

Chain of ETV1 (P50549 whole entry): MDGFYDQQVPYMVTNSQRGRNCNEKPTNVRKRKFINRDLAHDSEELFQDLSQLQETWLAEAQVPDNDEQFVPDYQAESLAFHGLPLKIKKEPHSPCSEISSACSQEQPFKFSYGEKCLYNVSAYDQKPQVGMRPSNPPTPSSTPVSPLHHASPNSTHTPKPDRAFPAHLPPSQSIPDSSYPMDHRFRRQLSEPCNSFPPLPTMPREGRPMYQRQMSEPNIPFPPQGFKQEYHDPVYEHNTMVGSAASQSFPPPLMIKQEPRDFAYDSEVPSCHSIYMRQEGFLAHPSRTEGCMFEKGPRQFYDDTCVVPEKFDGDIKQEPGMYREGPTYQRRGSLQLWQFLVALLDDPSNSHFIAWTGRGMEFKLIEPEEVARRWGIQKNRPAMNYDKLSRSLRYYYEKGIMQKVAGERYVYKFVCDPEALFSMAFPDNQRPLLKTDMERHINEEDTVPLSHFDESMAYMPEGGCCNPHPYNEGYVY
Chain of ELF1 (P32519 whole entry): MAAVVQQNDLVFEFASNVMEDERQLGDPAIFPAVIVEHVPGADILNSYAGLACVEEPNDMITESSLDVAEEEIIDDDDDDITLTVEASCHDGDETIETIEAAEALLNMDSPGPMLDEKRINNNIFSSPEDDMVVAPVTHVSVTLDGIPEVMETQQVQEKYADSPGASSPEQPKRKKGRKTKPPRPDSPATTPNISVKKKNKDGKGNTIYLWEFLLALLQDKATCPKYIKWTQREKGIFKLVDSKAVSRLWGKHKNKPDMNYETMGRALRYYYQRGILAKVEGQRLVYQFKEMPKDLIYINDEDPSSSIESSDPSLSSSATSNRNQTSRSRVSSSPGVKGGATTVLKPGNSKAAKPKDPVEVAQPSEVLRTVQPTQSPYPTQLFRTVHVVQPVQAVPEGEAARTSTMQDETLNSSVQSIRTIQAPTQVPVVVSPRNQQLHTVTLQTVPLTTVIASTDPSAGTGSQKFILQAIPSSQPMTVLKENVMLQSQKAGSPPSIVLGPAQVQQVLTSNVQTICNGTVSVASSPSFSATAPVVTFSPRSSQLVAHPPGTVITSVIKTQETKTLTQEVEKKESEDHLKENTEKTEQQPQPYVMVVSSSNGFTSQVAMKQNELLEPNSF
Chain of SPIB (Q01892 whole entry): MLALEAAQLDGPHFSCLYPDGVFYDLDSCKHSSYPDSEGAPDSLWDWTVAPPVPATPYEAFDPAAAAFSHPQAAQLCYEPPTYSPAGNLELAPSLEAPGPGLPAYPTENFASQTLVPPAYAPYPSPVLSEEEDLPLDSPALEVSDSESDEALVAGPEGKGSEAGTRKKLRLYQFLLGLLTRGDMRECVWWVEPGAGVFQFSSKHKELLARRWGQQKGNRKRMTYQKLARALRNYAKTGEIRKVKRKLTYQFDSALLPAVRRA
Chain of CRX (O43186 whole entry): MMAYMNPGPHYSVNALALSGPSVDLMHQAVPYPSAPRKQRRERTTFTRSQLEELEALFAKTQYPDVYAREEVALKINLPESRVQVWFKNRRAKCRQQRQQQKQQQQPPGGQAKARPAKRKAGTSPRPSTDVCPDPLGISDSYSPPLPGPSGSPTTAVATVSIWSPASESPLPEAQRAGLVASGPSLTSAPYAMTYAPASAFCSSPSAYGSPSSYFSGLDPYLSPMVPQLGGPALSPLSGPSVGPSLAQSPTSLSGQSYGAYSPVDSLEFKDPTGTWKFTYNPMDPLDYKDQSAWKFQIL
Chain of ELF4 (Q99607 whole entry): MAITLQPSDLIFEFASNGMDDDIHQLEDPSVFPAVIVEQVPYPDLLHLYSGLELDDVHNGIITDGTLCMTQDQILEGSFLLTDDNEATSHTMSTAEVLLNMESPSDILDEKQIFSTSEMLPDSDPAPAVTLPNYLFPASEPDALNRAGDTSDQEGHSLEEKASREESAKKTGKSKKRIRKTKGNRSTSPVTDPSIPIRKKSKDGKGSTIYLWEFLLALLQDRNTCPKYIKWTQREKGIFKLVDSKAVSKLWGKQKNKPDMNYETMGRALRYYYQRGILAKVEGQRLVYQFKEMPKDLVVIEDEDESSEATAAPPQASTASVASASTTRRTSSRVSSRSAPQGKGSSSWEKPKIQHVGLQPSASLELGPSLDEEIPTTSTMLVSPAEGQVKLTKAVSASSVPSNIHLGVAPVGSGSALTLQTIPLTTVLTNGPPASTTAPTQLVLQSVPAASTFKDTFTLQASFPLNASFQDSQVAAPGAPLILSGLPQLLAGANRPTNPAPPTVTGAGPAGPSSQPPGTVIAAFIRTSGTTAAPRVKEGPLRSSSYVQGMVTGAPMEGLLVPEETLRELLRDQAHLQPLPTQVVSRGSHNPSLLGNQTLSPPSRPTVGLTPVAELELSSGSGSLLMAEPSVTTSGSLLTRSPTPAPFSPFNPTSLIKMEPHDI
Chain of HSF1 (Q00613 whole entry): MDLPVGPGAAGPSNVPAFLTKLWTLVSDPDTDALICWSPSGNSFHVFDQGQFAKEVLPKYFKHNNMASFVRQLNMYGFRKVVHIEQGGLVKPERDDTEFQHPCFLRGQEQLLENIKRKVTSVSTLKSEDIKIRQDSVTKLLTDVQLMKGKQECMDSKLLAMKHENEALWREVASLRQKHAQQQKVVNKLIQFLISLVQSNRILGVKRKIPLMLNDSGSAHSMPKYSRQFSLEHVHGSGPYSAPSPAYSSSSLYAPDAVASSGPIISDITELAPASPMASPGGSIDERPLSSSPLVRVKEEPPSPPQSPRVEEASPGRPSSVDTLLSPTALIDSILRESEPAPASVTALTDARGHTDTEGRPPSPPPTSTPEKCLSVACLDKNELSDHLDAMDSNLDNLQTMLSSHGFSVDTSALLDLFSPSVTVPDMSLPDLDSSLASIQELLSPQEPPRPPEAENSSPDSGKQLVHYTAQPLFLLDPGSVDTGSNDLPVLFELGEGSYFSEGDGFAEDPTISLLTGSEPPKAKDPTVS
Chain of ETV5 (P41161 whole entry): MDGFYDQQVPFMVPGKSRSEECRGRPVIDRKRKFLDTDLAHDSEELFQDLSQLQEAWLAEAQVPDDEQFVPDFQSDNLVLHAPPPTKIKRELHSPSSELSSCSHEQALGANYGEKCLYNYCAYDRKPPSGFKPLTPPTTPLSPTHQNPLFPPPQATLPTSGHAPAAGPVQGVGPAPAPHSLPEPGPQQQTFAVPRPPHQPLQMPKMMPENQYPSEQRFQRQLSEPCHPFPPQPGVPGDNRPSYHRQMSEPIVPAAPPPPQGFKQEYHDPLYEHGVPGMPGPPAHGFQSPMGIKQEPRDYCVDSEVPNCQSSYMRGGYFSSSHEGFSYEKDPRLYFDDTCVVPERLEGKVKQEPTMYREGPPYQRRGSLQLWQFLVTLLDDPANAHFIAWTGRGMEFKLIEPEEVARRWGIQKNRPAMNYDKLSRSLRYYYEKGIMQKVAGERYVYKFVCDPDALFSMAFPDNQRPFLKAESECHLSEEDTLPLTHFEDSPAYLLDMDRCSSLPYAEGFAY

## AAACAT
FLI1
  binding signal: 1.53 fold enrichment (6-mer frequency, TF over GST control)
ELK1
  binding signal: 1.4 fold enrichment (6-mer frequency, TF over GST control)
GABPA
  binding signal: 1.49 fold enrichment (6-mer frequency, TF over GST control)
ERG
  binding signal: 1.37 fold enrichment (6-mer frequency, TF over GST control)
ELF1
  binding signal: 1.5 fold enrichment (6-mer frequency, TF over GST control)
EHF
  binding signal: 1.43 fold enrichment (6-mer frequency, TF over GST control)
SPI1
  binding signal: 1.36 fold enrichment (6-mer frequency, TF over GST control)
SPIB
  binding signal: 1.48 fold enrichment (6-mer frequency, TF over GST control)
ELK3
  binding signal: 1.46 fold enrichment (6-mer frequency, TF over GST control)
FEV
  binding signal: 1.45 fold enrichment (6-mer frequency, TF over GST control)
ETV5
  binding signal: 1.57 fold enrichment (6-mer frequency, TF over GST control)
HSF1
  binding signal: 1.48 fold enrichment (6-mer frequency, TF over GST control)
SPIC
  binding signal: 1.53 fold enrichment (6-mer frequency, TF over GST control)
ELF4
  binding signal: 1.53 fold enrichment (6-mer frequency, TF over GST control)
ELK4
  binding signal: 1.49 fold enrichment (6-mer frequency, TF over GST control)
ETV2
  binding signal: 1.53 fold enrichment (6-mer frequency, TF over GST control)
ELF3
  binding signal: 1.53 fold enrichment (6-mer frequency, TF over GST control)
CRX
  binding signal: 1.32 fold enrichment (6-mer frequency, TF over GST control)
ETV1
  binding signal: 1.43 fold enrichment (6-mer frequency, TF over GST control)
